# Source: PubChem BioAssay (NCATS)
# Inconclusive results are not listed. Entries that show only a call come without a potency. Values without a mark were called inactive. Active and inactive are the calls of the source. Calls come from the whole dose curve; as a rule, active = well fitted curve in the direction sought with a large enough effect; inconclusive = small, poorly fitted or top-dose-only effect, or another doubt; inactive = no such curve, though single readings can be large; an effect the other way counts as inactive or inconclusive.
# How the values were obtained:
# [1] = biological target: Cellular tumor antigen p53 (Homo sapiens) (UniProt P04637); assay: Primary qHTS for small molecule compounds that upregulate eGFP-tagged delta133p53alpha (in N-terminal) cells. (AID 2060322); conditions: NCI-H358 eGFP-delta133p53alpha fluorescence, 24 h; activation: stronger effect = higher value; note: nearly all actives have a fitted effect of over 75% in size; note: potency is the fitted concentration of half-maximal effect; for activation: series mostly up to about 56 µM
# Method in brief: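 NCI-H358 cells pre-induced 24 h with 10 ng/ml doxycycline to express N-terminal eGFP-delta133p53alpha, then dosed 24 h at 37C without doxycycline; fixed, Hoechst-stained, GFP intensity by laser scanning cytometry, normalized to DMSO (0%) and 57.5 uM 5-azacytidine (100%).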
# [2] = biological target: Aldehyde dehydrogenase, mitochondrial (Homo sapiens) (UniProt P05091); assay: qHTS for Inhibitors of the Aldehyde Dehydrogenase Family (ALDH2) Primary screen (AID 2061308); note: nearly all actives have a fitted effect of over 55% in size
# [3] = biological target: Retinaldehyde dehydrogenase 3 (Homo sapiens) (UniProt P47895); assay: qHTS for Inhibitors of the Aldehyde Dehydrogenase Family (ALDH1A3) Primary screen (AID 2061315)
# Cellular tumor antigen p53 (Homo sapiens), sequence (P04637 whole entry, looked up): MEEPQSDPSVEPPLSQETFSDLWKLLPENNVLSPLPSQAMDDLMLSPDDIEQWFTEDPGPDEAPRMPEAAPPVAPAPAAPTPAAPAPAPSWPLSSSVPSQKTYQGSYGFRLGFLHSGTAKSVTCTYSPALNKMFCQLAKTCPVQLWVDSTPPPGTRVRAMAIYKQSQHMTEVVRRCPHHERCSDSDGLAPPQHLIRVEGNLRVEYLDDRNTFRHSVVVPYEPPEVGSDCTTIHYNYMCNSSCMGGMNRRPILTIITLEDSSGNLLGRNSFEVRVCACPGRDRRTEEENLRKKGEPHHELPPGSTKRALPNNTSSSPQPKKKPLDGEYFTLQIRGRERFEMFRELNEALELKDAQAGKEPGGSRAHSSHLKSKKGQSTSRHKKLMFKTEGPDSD
SMILES,activation [1] [%],Potency [2],Potency [3],Potency [1]
C/C=C1\[C@H](O[C@@H]2O[C@H](CO)[C@@H](O)[C@H](O)[C@H]2O)OC=C(C(=O)OC)[C@H]1CC(=O)OC,4.46,inactive,inactive,–
CCC(C)C(=O)OC1CC(C)C=C2C=CC(C)C(CCC(O)CC(O)CC(=O)O)C21 (configuration not stated),-1.53,inactive,inactive,–
CCS(=O)(=O)N1CC(CC#N)(n2cc(-c3ncnc4[nH]ccc34)cn2)C1,4.89,inactive,inactive,–
C=CC(C)(O)CC/C=C(\C)COC1O[C@H](CO)[C@@H](O)[C@H](O)[C@H]1O (some centres not stated),-14.5,inactive,inactive,–
N#Cc1cccc(C(=O)Nc2cc(-c3ccccc3)nn2-c2ccccc2)c1,-0.893,inactive,inactive,–
CC(CCC1(O)OC2CC3C4CC=C5CC(O[C@@H]6O[C@H](CO)[C@@H](O[C@@H]7O[C@H](CO)[C@@H](O)[C@H](O)[C@H]7O)[C@H](O)[C@H]6O[C@@H]6O[C@@H](C)[C@H](O)[C@@H](O)[C@H]6O)CCC5(C)C4CCC3(C)C2C1C)CO[C@@H]1O[C@H](CO)[C@@H](O)[C@H](O)[C@H]1O (some centres not stated),12.5,inactive,inactive,–
COC1CC(=O)C23C(=O)NC(CC(C)C)C2C(C)C(C)=CC3/C=C(\C)CCCC1O (configuration not stated),16.8,inactive,inactive,–
COc1cc(O)cc(/C=C/c2ccc(O[C@@H]3O[C@H](CO)[C@@H](O)[C@H](O)[C@H]3O)cc2)c1,-11.6,inactive,inactive,–
CC(C)(C)Nc1nc2cc(Cl)c(Cl)cc2nc1S(C)(=O)=O,–,inactive,inactive,3.38 µM (active)
